Records with an inconclusive call do not appear. Calls of active or inactive are those of the source. Calls come from the whole dose curve; as a rule, active = well fitted cell-killing curve with a large enough effect; inconclusive = small, poorly fitted or top-dose-only effect, or effect the other way; inactive = no such curve, though single readings can be large or run the other way.
assay: Quantitative High-Throughput drug screen in 47 multiple myeloma cell lines against the NCATS MIPE library collection: MM1S_ATCC cell viability assay (AID 1918980); conditions: MM1S myeloma viability, CellTiter-Glo ATP luminescence, 48 h; series mostly up to 45.8 µM; viability (% of control): at the top concentration; note: nearly all actives have a fitted effect of over 45% in size
From the text: PI: Beverly A. Mock Ph.D.
Laboratory of Cancer Biology and Genetics,
Center for Cancer Research, National Cancer Institute,
National Institute of Health, Bethesda, Maryland
Drug resistance and disease progression are common in multiple myeloma (MM) patients, underscoring the need for new therapeutic combinations. […] We hypothesized that effective combinations would reduce MYC expression and enhance p16 activity. […] These preclinical data identify potentially useful drug combinations for evaluation in drug-resistant MM and reveal potential mechanisms of combined drug sensitivity.
Described herein is the primary MIPE qHTS used to cherrypick compounds. Validated compounds were then further tested for potential synergistic activiy.
[1] Peat TJ, Gaikwad SM, Dubois W, Gyabaah-Kessie N, Zhang S, Gorjifard S, Phyo Z, Andres M, Hughitt VK, Simpson RM, Miller MA, Girvin AT, Taylor A, Williams D, D'Antonio N, Zhang Y, Rajagopalan A, Flietner E, Wilson K, Zhang X, Shinn P, Klumpp-Thomas C, McKnight C, Itkin Z, Chen L, Kazandijian D, Zhang J, Michalowski AM, Simmons JK, Keats J, Thomas CJ, Mock BA. Drug combinations identified by high-throughput screening promote cell cycle transition and upregulate Smad pathways in myeloma. Cancer Lett. 2023 Aug 1;568:216284. doi: 10.1016/j.canlet.2023.216284. Epub 2023 Jun 24. PMID: 37356470; PMCID: PMC10408729.
SEQUENCE No. (e.g., 1, 2, 3, etc.); […] (e.g., Cells, Incubation, Reagent, etc.); VALUE and DESCRIPTION.
1; Cells; 5 uL; white, solid bottom 1536-well Greiner assay plate.
2; Compounds; 23 nL; Kalypsis pin tool (Wako USA) equipped with a 1536-well pin head to transfer to the assay plates.
3; Incubation; 48 hours; 37C incubation.
4; Reagent;5uL; CellTiter Glo (Promega).
5; Detector; 425V; Luminescence; Viewlux PerkinElmer.
NOTES (numbers refer to Sequence numbers above)
1. The cell-based screening methods employed in this study were like those previously published. Briefly, the corresponding myeloma cell lines were screened in 1,536-well plates with 500 cells, 5-uL per well for inhibition of cell viability (assessed by measuring ATP levels with CellTiterGlo).
2. NCATS MIPE 4.0 library of approved and investigational drugs were added using the Kalypsis pin tool. Wells treated with DMSO only for 100% viability and media only for 0% viability were used as controls.
3. The assay plates were covered and incubated for 48 hours in a 37C, 5% CO2 incubator with controlled humidity.
4. After 48 hours, CellTilter-GloTM luminescent substrate mix (Promega) reagent was added to the assay plate and plates we incubated for 5 min at room temperature.
5. Signal was measured as median relative luminescence units on a ViewLux (PerkinElmer) multiplate reader.
[1] Heske CM, Davis MI, Baumgart JT, Wilson K, Gormally MV, Chen L, Zhang X, Ceribelli M, Duveau DY, Guha R, Ferrer M, Arnaldez FI, Ji J, Tran HL, Zhang Y, Mendoza A, Helman LJ, Thomas CJ. Matrix Screen Identifies Synergistic Combination of PARP Inhibitors and Nicotinamide Phosphoribosyltransferase (NAMPT) Inhibitors in Ewing Sarcoma. Clin Cancer Res. 2017 Dec 1;23(23):7301-7311. doi: 10.1158/1078-0432.CCR-17-1121. Epub 2017 Sep 12. PMID: 28899971; PMCID: PMC6636827.
Potency is the fitted concentration of half-maximal effect.

Question: With `Cn1c2ccccc2c2c3c(c4c5ccccc5n(CCC#N)c4c21)CNC3=O` as the compound, how does the Potency read?
Answer: 2.09 µM (active)

Question: With `CCS(=O)(=O)c1cccc(-c2cc(C(=O)NC3CCN(C)CC3)c(C)c3[nH]c4ncc(C)cc4c23)c1` as the compound, how does the Potency read?
Answer: 1.66 µM (active)

Question: With `C[C@@H](Oc1cc(-c2cnn(C3CCNCC3)c2)cnc1N)c1c(Cl)ccc(F)c1Cl` as the compound, how does the Potency read?
Answer: 18.7 µM (active)

Question: With `COc1ccc(OC)c(-c2nnc3ccc(-c4ccc(OC)c(O[C@@H]5CCOC5)c4)nn23)c1` as the compound, how does the Potency read?
Answer: 7.43 µM (active)

Question: With `Nc1ncnc2c1c(-c1cnc3[nH]ccc3c1)nn2C1CCCC1` as the compound, how does the Potency read?
Answer: 2.96 µM (active)

Question: For `CC(C)[C@H](C(=O)Nc1ccc(C(=O)NO)cc1)c1ccccc1`, which Potency is on record?
Answer: 0.662 µM (active)

Question: For `CCC1=C[C@@H]2CN(C1)Cc1c([nH]c3ccccc13)[C@@](C(=O)OC)(c1cc3c(cc1OC)N(C)[C@@H]1[C@@](O)(C(=O)OC)[C@H](OC(C)=O)[C@]4(CC)C=CCN5CC[C@]31[C@@H]54)C2`, which Potency is on record?
Answer: 0.372 µM (active)

Question: For `CCCCc1nc2cc(C=CC(=O)NO)ccc2n1CCN(CC)CC`, which Potency is on record?
Answer: 0.526 µM (active)

Question: For `CC(=O)Nc1nc(C)c(-c2ccc(Cl)c(S(=O)(=O)NCCO)c2)s1`, which Potency is on record?
Answer: 1.48 µM (active)

Question: Which Potency does the source give for `COCCOc1ccc2c(c1)ncn2-c1ccc2cccc(N3CCC(N)CC3)c2n1` here?
Answer: 3.72 µM (active)

Question: With `c1cc(-c2cnn3cc(-c4ccc(OCCN5CCCCC5)cc4)cnc23)ccn1` as the compound, how does the Potency read?
Answer: 16.6 µM (active)

Question: For `Cc1nc(Nc2n[nH]c3c2CN(C(=O)N[C@H](CN(C)C)c2ccccc2)C3(C)C)c2sccc2n1`, which Potency is on record?
Answer: 2.64 µM (active)

Question: Which Potency does the source give for `COc1cc2ncn(-c3cc(OCc4ccccc4C(F)(F)F)c(C(N)=O)s3)c2cc1OC` here?
Answer: 3.32 µM (active)

Question: For `O=C(O)[C@H](Cc1c[nH]c2ccccc12)N1C(=O)c2ccccc2C1=O`, which Potency is on record?
Answer: 42.9 µM (active)

Question: Which “viability (% of control)” value does the source give for `O=C(c1cncc(Br)c1)N1CCC(N2CCCC2)CC1` here?
Answer: 112% (inactive)

Question: For `OCc1ccc(-c2ccc(-c3ccc(CO)s3)o2)s1`, which Potency is on record?
Answer: 6.62 µM (active)

Question: Which Potency does the source give for `CNC(=O)c1ccc(N2C(=S)N(c3cnc(C#N)c(C(F)(F)F)c3)C(=O)C23CCC3)cc1F` here?
Answer: 0.132 µM (active)

Question: With `O=C(O)Cn1nnc(-c2cc(N3CCC(Oc4cc(F)ccc4Br)CC3)no2)n1` as the compound, how does the Potency read?
Answer: 8.33 µM (active)

Question: For `CC1(O)CC(c2nc(-c3ccc4ccc(-c5ccccc5)nc4c3)c3c(N)nccn23)C1` (stereo not given), which Potency is on record?
Answer: 0.132 µM (active)

Question: With `CCCn1c(=O)c2[nH]c(-c3cnn(Cc4cccc(C(F)(F)F)c4)c3)nc2n(CC)c1=O` as the compound, how does the Potency read?
Answer: 16.6 µM (active)

Question: Which Potency does the source give for `Cc1ccc(CN2CCNCC2)cc1NC(=O)CNc1ccc(F)c(F)c1` here?
Answer: 2.64 µM (active)

Question: With `Cc1ccc(C(N)=O)cc1Nc1nccc(-c2cn(C(C)C)c3cnccc23)n1` as the compound, how does the Potency read?
Answer: 7.43 µM (active)

Question: Which Potency does the source give for `CC(C)=CCCC(C)=CCCC(C)=CCSc1ccccc1C(=O)O` here?
Answer: 5.26 µM (active)

Question: Which Potency does the source give for `C#Cc1cccc(Nc2ncnc3cc(OC)c(OCCCCCCC(=O)NO)cc23)c1` here?
Answer: 0.0235 µM (active)

Question: With `CC1COC2(CCN(c3nc(=O)c4cc(C(F)(F)F)cc([N+](=O)[O-])c4s3)CC2)O1` (stereo not given) as the compound, how does the “viability (% of control)” value read?
Answer: 116% (inactive)

Question: With `CNC(=O)c1ccccc1Nc1nc(Nc2ccc(N3CCOCC3)cc2OC)ncc1Cl` as the compound, how does the Potency read?
Answer: 0.662 µM (active)

Question: With `COc1cc(=C2C=c3ccccc3=N2)[nH]c1=Cc1[nH]c(C)cc1C` as the compound, how does the Potency read?
Answer: 4.18 µM (active)

Question: For `CC1(C)OC2=C(C(=O)c3ccccc3C2=O)[C@H](NCc2ccccc2)[C@H]1O`, which Potency is on record?
Answer: 2.09 µM (active)

Question: For `CC[C@H](CO)Nc1nc(NCc2ccccc2)c2ncn(C(C)C)c2n1`, which Potency is on record?
Answer: 20.9 µM (active)

Question: With `CCC(=C(c1ccccc1)c1ccc(OCCN(C)C)cc1)c1ccccc1` as the compound, how does the Potency read?
Answer: 29.6 µM (active)

Question: Which Potency does the source give for `C=CC(=O)Nc1cc2c(Nc3ccc(F)c(Cl)c3)ncnc2cc1C#CC(C)(C)N1CCN(C)CC1` here?
Answer: 2.09 µM (active)

Question: With `C[C@]1(CO)CN(c2cc(C(=O)Nc3ccc4c(c3)-c3c(c(C(N)=O)nn3-c3ccc(F)cc3)CC4)c(Cl)cn2)C[C@@]1(C)CO` as the compound, how does the Potency read?
Answer: 14.8 µM (active)

Question: For `CC(C)c1cnn2c(NCc3ccccc3)cc(N[C@@H](CO)[C@H](O)CO)nc12`, which Potency is on record?
Answer: 0.235 µM (active)

Question: Which Potency does the source give for `Cc1cc(Nc2cc(N3CCN(C)CC3)nc(C=Cc3ccccc3)n2)n[nH]1` here?
Answer: 17.1 µM (active)

Question: With `COc1cccc(-c2ccc(NC(=O)C3=C(C(=O)O)CCC3)c(F)c2)c1` as the compound, how does the Potency read?
Answer: 3.72 µM (active)

Question: Which Potency does the source give for `COc1c(OCCCN2CCOCC2)ccc2c3n(c(=NC(=O)c4cnc(N)nc4)nc12)CCN3` here?
Answer: 0.0911 µM (active)

Question: Which Potency does the source give for `CC1=C(CO)C(=O)O[C@@H]([C@@H](C)[C@H]2CC[C@H]3[C@@H]4C[C@H]5O[C@]56[C@@H](O)C=CC(=O)[C@]6(C)[C@@H]4CC[C@]23C)C1` here?
Answer: 0.148 µM (active)

Question: With `C=CC(=O)Nc1cc2c(Nc3ccc(F)c(Cl)c3)ncnc2cc1OCCCN1CCOCC1` as the compound, how does the Potency read?
Answer: 18.7 µM (active)

Question: With `COc1ccc(C(=O)CC2(O)C(=O)Nc3c(Cl)ccc(Cl)c32)cc1` (stereo not given) as the compound, how does the Potency read?
Answer: 18.7 µM (active)

Question: With `O=C(c1ccc(Nc2nccc(-c3cc4ccccc4s3)n2)cc1)N1CCC(N2CCCC2)CC1` as the compound, how does the Potency read?
Answer: 20.9 µM (active)

From PubChem BioAssay (NCATS)
